Measured values published in article PMC7862700, “An all-to-all approach to the identification of sequence-specific readers for epigenetic DNA modifications on cytosine”.

Columns and labels:
Test in all cases: DAPPL (digital affinity profiling via proximity ligation, sequencing); 10 mM Tris-HCl pH 7.5, 50 mM NaCl, 1 mM DTT, 4% glycerol, room temperature, 30 min; GST-TFs on glutathione beads, 16-mer random dsDNA library, 0.1% formaldehyde crosslink after washing; high values mean tight binding
FLI1 = target: T1, FLI1 (Homo sapiens, UniProt Q01543 1-452); conditions: protein: recombinant; tags: N-terminal GST; dsDNA, one strand shown
T1 sequence: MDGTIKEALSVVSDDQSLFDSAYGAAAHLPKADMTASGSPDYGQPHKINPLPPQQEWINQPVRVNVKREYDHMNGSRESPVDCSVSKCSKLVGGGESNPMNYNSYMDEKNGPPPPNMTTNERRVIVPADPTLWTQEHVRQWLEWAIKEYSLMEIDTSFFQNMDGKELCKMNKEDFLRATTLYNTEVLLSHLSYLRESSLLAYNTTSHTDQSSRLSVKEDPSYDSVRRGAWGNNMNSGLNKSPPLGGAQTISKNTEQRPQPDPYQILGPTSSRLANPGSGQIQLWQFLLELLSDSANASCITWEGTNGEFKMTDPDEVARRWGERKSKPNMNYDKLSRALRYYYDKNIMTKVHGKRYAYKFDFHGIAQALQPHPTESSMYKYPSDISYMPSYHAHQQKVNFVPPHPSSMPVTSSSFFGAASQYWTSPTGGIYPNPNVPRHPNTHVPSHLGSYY
Summary of the method: (§1)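 Beads coated with glutathione captured GST-fused human transcription factors that had been expressed in yeast, and the factors were then given DNA barcodes and pooled with a tag-only sample. The pools were incubated with 200 nmole of a random double-stranded 16-mer DNA library in Tris/NaCl/DTT/glycerol buffer for 30 min at room temperature, washed, crosslinked with 0.1% formaldehyde and proximity-ligated with BsaI/T4 ligase at 37 °C for 1 h. PCR amplification and Illumina NextSeq500 sequencing came last. Binding signal is each hexamer's read frequency for a factor divided by its frequency for the tag-only sample.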

ELK1 = target: T2, ELK1 (Homo sapiens, UniProt P19419 1-428); conditions: protein: recombinant; tags: N-terminal GST; dsDNA, one strand shown
T2 sequence: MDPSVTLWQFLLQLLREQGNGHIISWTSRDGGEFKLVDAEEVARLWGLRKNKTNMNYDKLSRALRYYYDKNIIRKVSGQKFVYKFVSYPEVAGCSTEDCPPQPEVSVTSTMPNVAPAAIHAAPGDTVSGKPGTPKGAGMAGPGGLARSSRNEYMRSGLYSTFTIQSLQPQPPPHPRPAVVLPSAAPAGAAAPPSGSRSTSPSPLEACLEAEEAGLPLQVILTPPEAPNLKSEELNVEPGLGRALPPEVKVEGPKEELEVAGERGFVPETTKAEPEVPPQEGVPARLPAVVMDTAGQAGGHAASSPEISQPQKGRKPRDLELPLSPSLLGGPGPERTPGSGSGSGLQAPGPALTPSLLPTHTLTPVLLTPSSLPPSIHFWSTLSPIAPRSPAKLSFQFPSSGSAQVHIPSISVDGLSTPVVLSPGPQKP
Summary of the method: as §1

GABPA = target: T3, GABPA (Homo sapiens, UniProt Q06546 1-454); conditions: protein: recombinant; tags: N-terminal GST; dsDNA, one strand shown
T3 sequence: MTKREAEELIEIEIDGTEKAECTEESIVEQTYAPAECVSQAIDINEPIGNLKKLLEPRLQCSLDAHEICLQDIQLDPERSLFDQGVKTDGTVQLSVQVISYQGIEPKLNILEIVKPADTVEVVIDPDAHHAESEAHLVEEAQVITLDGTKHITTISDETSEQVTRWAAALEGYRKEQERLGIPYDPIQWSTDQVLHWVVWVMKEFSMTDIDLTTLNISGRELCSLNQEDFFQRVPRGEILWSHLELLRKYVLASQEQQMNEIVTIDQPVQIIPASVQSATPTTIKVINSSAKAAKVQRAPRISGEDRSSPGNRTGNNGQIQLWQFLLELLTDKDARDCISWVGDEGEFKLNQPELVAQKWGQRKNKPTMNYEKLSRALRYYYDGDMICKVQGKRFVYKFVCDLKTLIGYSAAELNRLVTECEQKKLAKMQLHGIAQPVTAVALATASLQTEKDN
Summary of the method: as §1

ERG = target: T4, ERG (Homo sapiens, UniProt P11308 1-479); conditions: protein: recombinant; tags: N-terminal GST; dsDNA, one strand shown
T4 sequence: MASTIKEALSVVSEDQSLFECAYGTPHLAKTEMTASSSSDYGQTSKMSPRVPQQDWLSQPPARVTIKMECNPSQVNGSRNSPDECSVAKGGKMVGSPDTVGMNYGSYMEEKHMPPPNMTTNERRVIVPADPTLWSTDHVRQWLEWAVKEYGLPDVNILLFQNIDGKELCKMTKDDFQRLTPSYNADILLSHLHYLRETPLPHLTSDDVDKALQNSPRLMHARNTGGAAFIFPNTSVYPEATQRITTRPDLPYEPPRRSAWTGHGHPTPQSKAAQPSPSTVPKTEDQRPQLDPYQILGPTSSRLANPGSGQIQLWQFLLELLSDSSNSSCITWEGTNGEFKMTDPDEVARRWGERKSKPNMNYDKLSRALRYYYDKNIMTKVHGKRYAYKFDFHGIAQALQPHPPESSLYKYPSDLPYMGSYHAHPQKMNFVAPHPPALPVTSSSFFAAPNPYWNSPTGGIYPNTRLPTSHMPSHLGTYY
Summary of the method: as §1

ELF1 = ELF1 (Homo sapiens, UniProt P32519 1-619); conditions: protein: recombinant; tags: N-terminal GST; dsDNA, one strand shown
Summary of the method: as §1

EHF = target: T5, EHF (Homo sapiens, UniProt Q9NZC4 1-300); conditions: protein: recombinant; tags: N-terminal GST; dsDNA, one strand shown
T5 sequence: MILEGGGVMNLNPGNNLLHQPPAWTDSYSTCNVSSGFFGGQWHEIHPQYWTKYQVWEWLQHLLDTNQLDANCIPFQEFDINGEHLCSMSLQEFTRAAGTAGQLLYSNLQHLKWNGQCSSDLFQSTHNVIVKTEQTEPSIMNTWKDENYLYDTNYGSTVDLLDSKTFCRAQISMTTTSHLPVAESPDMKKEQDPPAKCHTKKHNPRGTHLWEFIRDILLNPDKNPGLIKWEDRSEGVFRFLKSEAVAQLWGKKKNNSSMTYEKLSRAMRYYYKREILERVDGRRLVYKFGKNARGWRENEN
Summary of the method: as §1

SPI1 = SPI1 (Homo sapiens, UniProt P17947 1-270); conditions: protein: recombinant; tags: N-terminal GST; dsDNA, one strand shown
Summary of the method: as §1

SPIB = SPIB (Homo sapiens, UniProt Q01892 1-262); conditions: protein: recombinant; tags: N-terminal GST; dsDNA, one strand shown
Summary of the method: as §1

ELK3 = target: T6, ELK3 (Homo sapiens, UniProt P41970 1-407); conditions: protein: recombinant; tags: N-terminal GST; dsDNA, one strand shown
T6 sequence: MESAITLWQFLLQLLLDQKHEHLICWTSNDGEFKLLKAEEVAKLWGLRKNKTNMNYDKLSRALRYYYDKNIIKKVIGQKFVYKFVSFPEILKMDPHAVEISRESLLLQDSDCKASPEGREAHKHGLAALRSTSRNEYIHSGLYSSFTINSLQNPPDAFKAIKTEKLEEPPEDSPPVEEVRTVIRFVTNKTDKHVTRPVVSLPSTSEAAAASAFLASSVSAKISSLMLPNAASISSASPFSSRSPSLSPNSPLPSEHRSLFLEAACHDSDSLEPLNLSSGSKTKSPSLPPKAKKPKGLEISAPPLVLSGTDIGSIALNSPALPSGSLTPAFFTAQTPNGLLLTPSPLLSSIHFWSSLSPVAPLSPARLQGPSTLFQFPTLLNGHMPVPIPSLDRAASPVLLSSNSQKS
Summary of the method: as §1

FEV = target: T7, FEV (Homo sapiens, UniProt Q99581 1-238); conditions: protein: recombinant; tags: N-terminal GST; dsDNA, one strand shown
T7 sequence: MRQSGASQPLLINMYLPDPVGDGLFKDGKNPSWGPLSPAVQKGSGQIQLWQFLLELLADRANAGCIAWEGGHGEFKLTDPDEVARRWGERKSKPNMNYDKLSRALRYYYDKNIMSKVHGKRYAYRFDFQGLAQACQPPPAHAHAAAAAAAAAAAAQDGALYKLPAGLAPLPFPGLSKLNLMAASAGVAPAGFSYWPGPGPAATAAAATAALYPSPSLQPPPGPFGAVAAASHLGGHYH
Summary of the method: as §1

ETV5 = ETV5 (Homo sapiens, UniProt P41161 1-510); conditions: protein: recombinant; tags: N-terminal GST; dsDNA, one strand shown
Summary of the method: as §1

HSF1 = HSF1 (Homo sapiens, UniProt Q00613 1-529); conditions: protein: recombinant; tags: N-terminal GST; chain copies: 3; dsDNA, one strand shown
Summary of the method: as §1

SPIC = target: T8, SPIC (Homo sapiens, UniProt Q8N5J4 1-248); conditions: protein: recombinant; tags: N-terminal GST; dsDNA, one strand shown
T8 sequence: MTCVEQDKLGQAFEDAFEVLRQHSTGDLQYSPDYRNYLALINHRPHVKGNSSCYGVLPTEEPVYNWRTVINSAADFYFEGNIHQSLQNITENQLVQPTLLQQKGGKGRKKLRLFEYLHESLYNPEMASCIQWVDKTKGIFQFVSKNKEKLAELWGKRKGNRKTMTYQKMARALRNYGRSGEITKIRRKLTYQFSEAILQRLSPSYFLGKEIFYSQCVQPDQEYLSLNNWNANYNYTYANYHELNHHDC
Summary of the method: as §1

ELF4 = ELF4 (Homo sapiens, UniProt Q99607 1-663); conditions: protein: recombinant; tags: N-terminal GST; dsDNA, one strand shown
Summary of the method: as §1

ELK4 = target: T9, ELK4 (Homo sapiens, UniProt P28324-2 1-405); conditions: protein: recombinant; tags: N-terminal GST; dsDNA, one strand shown
T9 sequence: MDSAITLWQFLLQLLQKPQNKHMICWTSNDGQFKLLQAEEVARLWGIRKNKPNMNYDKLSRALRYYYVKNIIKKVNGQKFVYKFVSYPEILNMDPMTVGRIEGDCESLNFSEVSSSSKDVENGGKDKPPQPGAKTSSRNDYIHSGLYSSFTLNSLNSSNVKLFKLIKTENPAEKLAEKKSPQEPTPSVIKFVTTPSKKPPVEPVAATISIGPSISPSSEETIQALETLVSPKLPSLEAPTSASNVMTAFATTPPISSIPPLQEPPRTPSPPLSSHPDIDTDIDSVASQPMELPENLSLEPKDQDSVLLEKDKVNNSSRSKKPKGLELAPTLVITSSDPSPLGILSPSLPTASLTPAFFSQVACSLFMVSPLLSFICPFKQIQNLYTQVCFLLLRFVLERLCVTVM
Summary of the method: as §1

ETV2 = target: T10, ETV2 (Homo sapiens, UniProt O00321 1-342); conditions: protein: recombinant; tags: N-terminal GST; dsDNA, one strand shown
T10 sequence: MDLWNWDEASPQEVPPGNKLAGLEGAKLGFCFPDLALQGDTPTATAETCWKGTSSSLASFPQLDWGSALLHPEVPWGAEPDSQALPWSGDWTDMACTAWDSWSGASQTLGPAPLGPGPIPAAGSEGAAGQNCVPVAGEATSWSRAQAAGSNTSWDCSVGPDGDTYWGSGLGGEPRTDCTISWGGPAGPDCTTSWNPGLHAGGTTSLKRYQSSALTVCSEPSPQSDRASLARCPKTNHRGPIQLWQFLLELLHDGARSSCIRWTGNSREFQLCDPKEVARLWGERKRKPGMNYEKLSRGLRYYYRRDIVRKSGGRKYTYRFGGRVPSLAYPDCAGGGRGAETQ
Summary of the method: as §1

ELF3 = target: T11, ELF3 (Homo sapiens, UniProt P78545 1-371); conditions: protein: recombinant; tags: N-terminal GST; dsDNA, one strand shown
T11 sequence: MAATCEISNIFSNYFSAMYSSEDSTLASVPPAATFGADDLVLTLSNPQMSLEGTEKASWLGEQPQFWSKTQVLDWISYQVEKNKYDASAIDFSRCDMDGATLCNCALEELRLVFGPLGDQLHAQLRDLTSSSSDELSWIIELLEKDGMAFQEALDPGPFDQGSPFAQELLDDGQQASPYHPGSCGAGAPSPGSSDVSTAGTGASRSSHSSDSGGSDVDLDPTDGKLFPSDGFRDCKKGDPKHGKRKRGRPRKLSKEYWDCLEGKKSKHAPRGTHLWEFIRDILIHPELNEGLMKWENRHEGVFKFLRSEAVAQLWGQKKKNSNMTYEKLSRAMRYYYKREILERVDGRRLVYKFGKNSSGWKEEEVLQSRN
Summary of the method: as §1

CRX = CRX (Homo sapiens, UniProt O43186 1-299); conditions: protein: recombinant; tags: N-terminal GST; dsDNA, one strand shown
Summary of the method: as §1

ETV1 = ETV1 (Homo sapiens, UniProt P50549 1-477); conditions: protein: recombinant; tags: N-terminal GST; dsDNA, one strand shown
Summary of the method: as §1

Sequence of ELF4 (Q99607 whole entry): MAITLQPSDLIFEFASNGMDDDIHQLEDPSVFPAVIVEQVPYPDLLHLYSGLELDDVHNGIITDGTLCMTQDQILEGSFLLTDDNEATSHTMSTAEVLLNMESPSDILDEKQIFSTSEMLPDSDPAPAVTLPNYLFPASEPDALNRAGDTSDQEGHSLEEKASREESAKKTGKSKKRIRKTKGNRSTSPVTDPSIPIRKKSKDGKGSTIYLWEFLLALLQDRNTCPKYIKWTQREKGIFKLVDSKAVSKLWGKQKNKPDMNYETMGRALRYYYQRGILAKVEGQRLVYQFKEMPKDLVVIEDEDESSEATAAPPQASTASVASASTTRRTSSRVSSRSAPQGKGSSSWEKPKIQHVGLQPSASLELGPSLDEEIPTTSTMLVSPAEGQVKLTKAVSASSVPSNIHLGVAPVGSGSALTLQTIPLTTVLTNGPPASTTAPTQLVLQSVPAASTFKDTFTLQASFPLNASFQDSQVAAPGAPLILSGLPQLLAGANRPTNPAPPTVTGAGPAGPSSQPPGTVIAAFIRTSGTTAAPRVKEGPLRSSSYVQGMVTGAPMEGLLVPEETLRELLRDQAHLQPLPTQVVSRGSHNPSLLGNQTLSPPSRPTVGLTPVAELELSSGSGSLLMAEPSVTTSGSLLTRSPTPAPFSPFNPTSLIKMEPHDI
Sequence of SPIB (Q01892 whole entry): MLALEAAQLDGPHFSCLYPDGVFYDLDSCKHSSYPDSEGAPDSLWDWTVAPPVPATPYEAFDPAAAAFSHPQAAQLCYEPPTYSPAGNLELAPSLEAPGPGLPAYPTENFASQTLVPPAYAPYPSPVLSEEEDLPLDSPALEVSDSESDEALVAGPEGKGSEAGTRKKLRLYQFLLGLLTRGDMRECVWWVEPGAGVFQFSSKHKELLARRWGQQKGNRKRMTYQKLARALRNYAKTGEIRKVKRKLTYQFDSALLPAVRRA
Sequence of HSF1 (Q00613 whole entry): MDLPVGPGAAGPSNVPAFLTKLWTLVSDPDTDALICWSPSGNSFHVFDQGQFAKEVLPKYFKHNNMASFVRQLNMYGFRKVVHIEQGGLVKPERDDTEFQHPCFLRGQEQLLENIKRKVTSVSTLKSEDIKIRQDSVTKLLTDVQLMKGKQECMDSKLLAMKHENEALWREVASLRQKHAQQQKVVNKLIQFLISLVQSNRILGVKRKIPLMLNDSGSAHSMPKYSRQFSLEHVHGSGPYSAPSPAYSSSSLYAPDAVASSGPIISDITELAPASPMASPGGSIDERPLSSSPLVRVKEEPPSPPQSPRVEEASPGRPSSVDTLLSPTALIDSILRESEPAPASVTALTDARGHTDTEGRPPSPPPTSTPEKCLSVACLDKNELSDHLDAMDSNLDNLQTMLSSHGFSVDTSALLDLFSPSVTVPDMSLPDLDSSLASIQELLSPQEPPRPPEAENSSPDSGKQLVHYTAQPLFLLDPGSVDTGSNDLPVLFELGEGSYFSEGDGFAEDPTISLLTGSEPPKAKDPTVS
Sequence of ELF1 (P32519 whole entry): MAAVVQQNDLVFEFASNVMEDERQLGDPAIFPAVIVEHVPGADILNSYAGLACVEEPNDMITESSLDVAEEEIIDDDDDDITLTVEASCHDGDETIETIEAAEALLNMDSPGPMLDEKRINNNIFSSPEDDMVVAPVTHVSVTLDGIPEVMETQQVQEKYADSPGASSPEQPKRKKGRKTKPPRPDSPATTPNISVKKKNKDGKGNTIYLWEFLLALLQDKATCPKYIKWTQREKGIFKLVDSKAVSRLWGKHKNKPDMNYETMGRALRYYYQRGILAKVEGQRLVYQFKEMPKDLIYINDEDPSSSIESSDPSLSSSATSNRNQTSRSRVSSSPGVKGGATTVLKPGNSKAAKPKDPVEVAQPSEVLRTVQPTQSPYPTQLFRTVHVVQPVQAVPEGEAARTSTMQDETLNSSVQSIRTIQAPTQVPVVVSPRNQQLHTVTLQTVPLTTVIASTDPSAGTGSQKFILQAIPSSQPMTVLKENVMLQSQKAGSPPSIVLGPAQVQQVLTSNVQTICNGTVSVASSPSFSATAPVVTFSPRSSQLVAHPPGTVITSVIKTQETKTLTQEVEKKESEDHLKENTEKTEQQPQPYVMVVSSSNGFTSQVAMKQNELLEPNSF
Sequence of ETV1 (P50549 whole entry): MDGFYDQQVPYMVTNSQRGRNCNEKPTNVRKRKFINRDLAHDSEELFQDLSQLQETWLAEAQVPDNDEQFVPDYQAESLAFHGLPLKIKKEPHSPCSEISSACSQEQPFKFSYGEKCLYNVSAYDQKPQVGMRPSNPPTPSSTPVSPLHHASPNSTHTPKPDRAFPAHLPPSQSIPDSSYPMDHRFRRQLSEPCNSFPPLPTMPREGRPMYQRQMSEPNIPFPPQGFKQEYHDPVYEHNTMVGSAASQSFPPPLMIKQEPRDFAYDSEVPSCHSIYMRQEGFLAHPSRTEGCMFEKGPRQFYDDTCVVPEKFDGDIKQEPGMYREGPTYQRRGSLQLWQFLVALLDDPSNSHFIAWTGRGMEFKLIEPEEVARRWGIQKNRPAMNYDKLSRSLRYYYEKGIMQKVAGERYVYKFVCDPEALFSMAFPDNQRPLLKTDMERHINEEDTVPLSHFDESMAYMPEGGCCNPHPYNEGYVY
Sequence of CRX (O43186 whole entry): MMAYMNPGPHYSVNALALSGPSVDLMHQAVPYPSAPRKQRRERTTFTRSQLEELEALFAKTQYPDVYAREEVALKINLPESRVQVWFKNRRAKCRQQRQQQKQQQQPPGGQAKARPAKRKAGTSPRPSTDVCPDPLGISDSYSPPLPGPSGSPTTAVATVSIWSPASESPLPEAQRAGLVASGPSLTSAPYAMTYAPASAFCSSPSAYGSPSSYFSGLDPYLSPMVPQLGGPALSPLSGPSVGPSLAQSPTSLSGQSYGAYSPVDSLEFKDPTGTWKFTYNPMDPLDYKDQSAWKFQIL
Sequence of ETV5 (P41161 whole entry): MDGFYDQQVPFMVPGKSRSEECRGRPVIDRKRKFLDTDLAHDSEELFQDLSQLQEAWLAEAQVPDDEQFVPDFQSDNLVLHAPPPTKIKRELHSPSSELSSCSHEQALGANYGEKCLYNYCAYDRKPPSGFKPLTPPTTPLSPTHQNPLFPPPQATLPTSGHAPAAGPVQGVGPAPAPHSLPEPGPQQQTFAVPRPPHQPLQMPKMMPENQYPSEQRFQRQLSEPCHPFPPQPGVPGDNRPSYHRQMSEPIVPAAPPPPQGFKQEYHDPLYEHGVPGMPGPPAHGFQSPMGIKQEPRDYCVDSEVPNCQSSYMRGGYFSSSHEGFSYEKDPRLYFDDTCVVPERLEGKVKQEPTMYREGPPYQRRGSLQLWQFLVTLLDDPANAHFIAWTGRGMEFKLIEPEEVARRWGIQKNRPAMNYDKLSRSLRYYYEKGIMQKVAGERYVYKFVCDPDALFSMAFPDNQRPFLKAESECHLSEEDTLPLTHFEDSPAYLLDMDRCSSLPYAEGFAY

AATACT
binding signal (FLI1): 1.16 fold enrichment (6-mer frequency, TF over GST control)
binding signal (ELK1): 1.19 fold enrichment (6-mer frequency, TF over GST control)
binding signal (GABPA): 1.23 fold enrichment (6-mer frequency, TF over GST control)
binding signal (ERG): 1.22 fold enrichment (6-mer frequency, TF over GST control)
binding signal (ELF1): 1.29 fold enrichment (6-mer frequency, TF over GST control)
binding signal (EHF): 1.24 fold enrichment (6-mer frequency, TF over GST control)
binding signal (SPI1): 1.21 fold enrichment (6-mer frequency, TF over GST control)
binding signal (SPIB): 1.14 fold enrichment (6-mer frequency, TF over GST control)
binding signal (ELK3): 1.23 fold enrichment (6-mer frequency, TF over GST control)
binding signal (FEV): 1.21 fold enrichment (6-mer frequency, TF over GST control)
binding signal (ETV5): 1.27 fold enrichment (6-mer frequency, TF over GST control)
binding signal (HSF1): 1.34 fold enrichment (6-mer frequency, TF over GST control)
binding signal (SPIC): 1.25 fold enrichment (6-mer frequency, TF over GST control)
binding signal (ELF4): 1.16 fold enrichment (6-mer frequency, TF over GST control)
binding signal (ELK4): 1.24 fold enrichment (6-mer frequency, TF over GST control)
binding signal (ETV2): 1.36 fold enrichment (6-mer frequency, TF over GST control)
binding signal (ELF3): 1.26 fold enrichment (6-mer frequency, TF over GST control)
binding signal (CRX): 1.47 fold enrichment (6-mer frequency, TF over GST control)
binding signal (ETV1): 1.26 fold enrichment (6-mer frequency, TF over GST control)
